Laboratory results: PubChem BioAssay
“And” between values parts separate entries of the source, which are not always exact repeats. Identical values can stand only once. A number with no mark means an inactive call. The list shows a part of the results. The source made the active and inactive calls.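 How the source made its calls, unless noted: active means mean inhibition above 46.68%, the untreated control wells mean plus 3 SD; inactive means the rest.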

Columns and labels:
[1] = target: Nuclear receptor coactivator 3 (Homo sapiens) (UniProt Q9Y6Q9); assay: SRC3 coactivator transcriptional activity inhibitors, confirmation, cell-based, luminescence, quadruplicate (AID 588792;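 active means mean inhibition over 43.08%, the solvent-only control mean plus 3 SD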;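 further: 0% = DMSO treated cells and 100% = gossypol at 36 µM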); settings: HEK293 GAL4-SRC3 luciferase reporter, at 3.6 µM, active compounds read high
[2] = tested on: transactivating tegument protein VP16 (Human herpesvirus 1), Gal4-VP16 luciferase reporter; assay: VP16 transactivation inhibitors, counter-screen for SRC3 inhibitor project, cell-based, luminescence, high throughput (AID 588794; in the data active means inhibition above about 30%); settings: mammalian cells, VP16-driven luciferase reporter luminescence; at 3.6 µM; active compounds read high
[3] = target: Nuclear receptor coactivator 1 (Homo sapiens) (UniProt Q15788); assay: SRC1 coactivator transcriptional activity inhibitors, confirmation, cell-based, luminescence, quadruplicate (AID 588820); settings: HEK293 GAL4-SRC1 luciferase reporter, at 3.6 µM, active compounds read high;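 further: 0% = DMSO wells and 100% = gossypol 36 µM treated wells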
Sequence of Nuclear receptor coactivator 1 (Homo sapiens) (Q15788 whole entry, looked up, the tested form may be a part): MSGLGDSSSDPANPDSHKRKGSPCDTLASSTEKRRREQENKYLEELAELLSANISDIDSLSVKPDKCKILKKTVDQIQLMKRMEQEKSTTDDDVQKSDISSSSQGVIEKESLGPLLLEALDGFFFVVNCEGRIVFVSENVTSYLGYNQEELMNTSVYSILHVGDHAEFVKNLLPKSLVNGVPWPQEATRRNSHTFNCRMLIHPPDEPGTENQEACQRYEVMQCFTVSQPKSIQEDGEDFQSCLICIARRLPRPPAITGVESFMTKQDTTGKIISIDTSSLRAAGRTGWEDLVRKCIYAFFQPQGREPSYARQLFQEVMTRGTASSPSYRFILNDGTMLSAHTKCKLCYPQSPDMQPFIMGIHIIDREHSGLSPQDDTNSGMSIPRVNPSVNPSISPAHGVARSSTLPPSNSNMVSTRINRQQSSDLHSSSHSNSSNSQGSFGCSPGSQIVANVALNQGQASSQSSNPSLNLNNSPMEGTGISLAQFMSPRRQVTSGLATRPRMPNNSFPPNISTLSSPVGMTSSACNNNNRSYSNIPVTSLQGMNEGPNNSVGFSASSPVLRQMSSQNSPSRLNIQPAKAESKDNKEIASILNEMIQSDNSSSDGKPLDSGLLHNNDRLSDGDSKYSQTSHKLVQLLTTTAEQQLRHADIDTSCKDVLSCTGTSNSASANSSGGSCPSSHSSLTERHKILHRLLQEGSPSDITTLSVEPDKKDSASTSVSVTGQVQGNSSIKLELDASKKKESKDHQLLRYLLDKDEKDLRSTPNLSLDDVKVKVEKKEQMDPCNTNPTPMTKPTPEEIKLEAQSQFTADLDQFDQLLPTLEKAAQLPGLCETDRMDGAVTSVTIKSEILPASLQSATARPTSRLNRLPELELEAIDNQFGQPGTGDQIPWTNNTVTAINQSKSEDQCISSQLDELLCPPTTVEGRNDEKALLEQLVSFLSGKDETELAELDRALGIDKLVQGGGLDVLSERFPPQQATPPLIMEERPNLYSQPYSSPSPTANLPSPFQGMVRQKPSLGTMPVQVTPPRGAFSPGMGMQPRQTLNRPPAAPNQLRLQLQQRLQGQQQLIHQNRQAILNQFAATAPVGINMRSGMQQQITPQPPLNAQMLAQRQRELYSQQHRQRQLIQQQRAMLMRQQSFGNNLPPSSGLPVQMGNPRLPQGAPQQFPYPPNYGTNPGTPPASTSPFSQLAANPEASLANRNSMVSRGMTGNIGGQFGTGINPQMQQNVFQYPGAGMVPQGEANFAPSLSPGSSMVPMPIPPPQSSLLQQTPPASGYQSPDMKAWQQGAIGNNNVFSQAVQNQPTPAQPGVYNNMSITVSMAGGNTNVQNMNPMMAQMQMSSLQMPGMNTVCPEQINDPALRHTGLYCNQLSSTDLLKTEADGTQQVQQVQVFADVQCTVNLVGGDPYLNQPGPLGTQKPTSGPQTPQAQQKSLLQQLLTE

[4] = VP16 transactivation inhibitors, counter-screen for SRC1 inhibitor project, cell-based, luminescence, high throughput (AID 588824; in the data active means inhibition above about 25%); settings: cell-based VP16 transactivation luciferase luminescence; at 3.6 µM; active compounds read high
[5] = StAR promoter reporter inhibitors, counter-screen for LRH-1 inverse agonist project, cell-based, luminescence, high throughput (AID 651611; in the data active means inhibition above about 28%); settings: StAR promoter luciferase reporter counterscreen, at 3.6 µM, active compounds read high
[6] = target: Nuclear receptor subfamily 5 group A member 2 (Homo sapiens) (UniProt O00482); assay: LRH-1 (NR5A2) inverse agonists, retest, confirmation, cell-based, luminescence (AID 651613; in the data active means inhibition above about 42%;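 further: HEK293T cells co-transfected with LRH-1 and StAR promoter luciferase reporter; 0% = vehicle wells and 100% = parental cells lacking receptor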); settings: cell-based LRH-1 luciferase reporter, inverse agonism; at 3.6 µM; active compounds read high
Sequence of Nuclear receptor subfamily 5 group A member 2 (Homo sapiens) (O00482 whole entry, looked up): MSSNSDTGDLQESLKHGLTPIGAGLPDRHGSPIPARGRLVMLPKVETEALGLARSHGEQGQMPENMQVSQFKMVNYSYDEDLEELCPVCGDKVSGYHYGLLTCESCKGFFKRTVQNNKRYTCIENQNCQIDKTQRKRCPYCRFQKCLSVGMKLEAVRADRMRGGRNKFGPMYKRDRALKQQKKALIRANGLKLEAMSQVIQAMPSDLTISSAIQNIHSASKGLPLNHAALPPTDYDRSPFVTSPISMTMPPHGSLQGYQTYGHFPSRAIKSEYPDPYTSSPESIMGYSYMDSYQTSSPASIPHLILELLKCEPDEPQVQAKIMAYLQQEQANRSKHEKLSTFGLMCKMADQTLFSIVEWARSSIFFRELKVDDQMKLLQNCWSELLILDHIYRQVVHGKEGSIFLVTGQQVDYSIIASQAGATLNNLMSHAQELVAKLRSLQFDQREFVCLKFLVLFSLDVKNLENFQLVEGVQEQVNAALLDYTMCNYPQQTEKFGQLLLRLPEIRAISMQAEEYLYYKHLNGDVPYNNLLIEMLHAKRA

[7] = target: Steroidogenic factor 1 (Homo sapiens) (UniProt Q13285); assay: SF1 (NR5A1) inverse agonists, counter-screen for LRH-1 inverse agonist project, cell-based, luminescence, high throughput (AID 651614; in the data active means inhibition above about 44%;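 further: cells cotransfected with StAR promoter reporter and SF1 expression vector; 0% = vehicle on cells with receptor and 100% = vehicle on cells lacking receptor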); settings: cell-based SF1 luciferase reporter, at 3.6 µM, active compounds read high
Sequence of Steroidogenic factor 1 (Homo sapiens) (Q13285 whole entry, looked up, the tested form may be a part): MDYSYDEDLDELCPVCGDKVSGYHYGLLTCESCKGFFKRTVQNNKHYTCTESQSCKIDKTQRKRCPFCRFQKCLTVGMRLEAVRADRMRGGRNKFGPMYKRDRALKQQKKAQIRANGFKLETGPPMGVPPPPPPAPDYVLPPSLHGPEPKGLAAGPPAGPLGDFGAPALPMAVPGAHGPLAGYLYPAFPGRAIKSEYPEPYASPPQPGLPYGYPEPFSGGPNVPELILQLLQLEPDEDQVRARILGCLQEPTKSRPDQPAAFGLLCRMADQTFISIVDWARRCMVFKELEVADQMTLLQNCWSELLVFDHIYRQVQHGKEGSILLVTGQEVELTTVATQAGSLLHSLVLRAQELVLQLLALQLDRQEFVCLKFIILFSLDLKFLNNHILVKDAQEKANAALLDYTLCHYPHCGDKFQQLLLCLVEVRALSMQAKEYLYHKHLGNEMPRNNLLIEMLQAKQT

[8] = VP16 transactivation reporter inhibitors, counter-screen for LRH-1 inverse agonist project, cell-based, luminescence, high throughput (AID 651615; in the data active means inhibition above about 33%); settings: Gal4-VP16 luciferase reporter cells, at 3.6 µM, active compounds read high
[9] = tested on: transactivating tegument protein VP16 (Human herpesvirus 1); assay: VP16 transactivation reporter inhibitors, counter-screen for SRC2 inhibitor project, cell-based, luminescence, single concentration (AID 652007; in the data active means inhibition above about 36%); settings: cell-based VP16 transactivation luciferase reporter, at 8.9 µM, active compounds read high
[10] = target: Nuclear receptor coactivator 2 (Homo sapiens) (UniProt Q15596); assay: SRC2 coactivator transcriptional activity inhibitors, confirmation, cell-based, luminescence, HEK293, triplicate (AID 652008;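 active means mean inhibition above 46.5%, the solvent-only control mean plus 3 SD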;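 further: 0% = DMSO-treated cells and 100% = Gossypol at 36 µM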); settings: HEK293 GAL4-SRC2 luciferase reporter, at 8.9 µM, active compounds read high
Sequence of Nuclear receptor coactivator 2 (Homo sapiens) (Q15596 whole entry, looked up, the tested form may be a part): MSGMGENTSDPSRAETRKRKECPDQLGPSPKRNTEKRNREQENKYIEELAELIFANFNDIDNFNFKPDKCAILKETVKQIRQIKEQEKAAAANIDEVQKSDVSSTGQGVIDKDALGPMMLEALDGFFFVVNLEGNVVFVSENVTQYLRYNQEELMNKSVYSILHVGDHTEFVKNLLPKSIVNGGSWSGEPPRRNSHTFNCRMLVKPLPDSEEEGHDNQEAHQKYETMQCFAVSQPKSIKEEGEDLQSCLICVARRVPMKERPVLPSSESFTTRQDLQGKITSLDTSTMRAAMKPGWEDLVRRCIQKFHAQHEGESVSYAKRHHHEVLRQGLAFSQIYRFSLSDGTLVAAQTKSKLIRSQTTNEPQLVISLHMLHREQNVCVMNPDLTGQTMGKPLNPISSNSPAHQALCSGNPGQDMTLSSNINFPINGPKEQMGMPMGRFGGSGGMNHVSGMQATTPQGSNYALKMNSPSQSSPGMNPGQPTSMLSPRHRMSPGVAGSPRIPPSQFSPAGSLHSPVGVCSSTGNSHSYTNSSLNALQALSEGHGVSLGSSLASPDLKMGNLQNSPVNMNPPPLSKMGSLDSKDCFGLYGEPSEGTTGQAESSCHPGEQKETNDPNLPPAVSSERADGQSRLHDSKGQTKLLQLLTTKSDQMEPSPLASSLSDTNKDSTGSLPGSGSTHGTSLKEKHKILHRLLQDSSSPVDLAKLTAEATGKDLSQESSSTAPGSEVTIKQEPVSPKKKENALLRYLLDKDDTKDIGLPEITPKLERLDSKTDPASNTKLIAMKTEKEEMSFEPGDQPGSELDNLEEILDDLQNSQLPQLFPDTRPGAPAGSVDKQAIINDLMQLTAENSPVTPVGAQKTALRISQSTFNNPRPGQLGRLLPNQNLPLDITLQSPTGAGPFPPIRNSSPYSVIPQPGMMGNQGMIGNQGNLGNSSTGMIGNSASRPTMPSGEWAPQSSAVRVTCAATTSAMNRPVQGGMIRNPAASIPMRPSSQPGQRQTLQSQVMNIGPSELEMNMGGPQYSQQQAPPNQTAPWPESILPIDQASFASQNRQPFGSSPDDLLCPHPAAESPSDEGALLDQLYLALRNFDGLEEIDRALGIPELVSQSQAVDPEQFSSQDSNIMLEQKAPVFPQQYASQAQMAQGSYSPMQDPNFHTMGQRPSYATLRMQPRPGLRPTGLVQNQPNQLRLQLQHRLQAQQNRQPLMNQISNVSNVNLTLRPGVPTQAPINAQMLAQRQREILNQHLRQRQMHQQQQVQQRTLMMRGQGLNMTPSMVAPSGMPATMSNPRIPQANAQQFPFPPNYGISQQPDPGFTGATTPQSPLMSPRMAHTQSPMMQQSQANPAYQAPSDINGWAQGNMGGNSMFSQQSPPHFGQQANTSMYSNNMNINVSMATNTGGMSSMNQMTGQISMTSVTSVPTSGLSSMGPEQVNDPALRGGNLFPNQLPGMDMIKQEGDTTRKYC

[11] = Gal4-VP16 luciferase reporter inhibitors, counter-screen for COUP-TFII antagonist project, cell-based, luminescence, HEK293 (AID 687007; in the data active means inhibition above about 13%); settings: at 8.5 µM, active compounds read high
[12] = target: COUP transcription factor 2 (Homo sapiens) (UniProt P24468); assay: NR2F2 transcriptional activity inhibitors, confirmation, cell-based, luciferase reporter, HEK293, triplicate (AID 687008;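 active means mean inhibition over three repeats above a set limit taken from the earlier primary screen, cut at about 38% in these data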;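 further: 100% = cells given the luciferase reporter alone without the COUP-TF2 vector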); settings: HEK293 NGFI-A luciferase reporter, luminescence; at 8.5 µM; active compounds read high
Sequence of COUP transcription factor 2 (Homo sapiens) (P24468 whole entry, looked up): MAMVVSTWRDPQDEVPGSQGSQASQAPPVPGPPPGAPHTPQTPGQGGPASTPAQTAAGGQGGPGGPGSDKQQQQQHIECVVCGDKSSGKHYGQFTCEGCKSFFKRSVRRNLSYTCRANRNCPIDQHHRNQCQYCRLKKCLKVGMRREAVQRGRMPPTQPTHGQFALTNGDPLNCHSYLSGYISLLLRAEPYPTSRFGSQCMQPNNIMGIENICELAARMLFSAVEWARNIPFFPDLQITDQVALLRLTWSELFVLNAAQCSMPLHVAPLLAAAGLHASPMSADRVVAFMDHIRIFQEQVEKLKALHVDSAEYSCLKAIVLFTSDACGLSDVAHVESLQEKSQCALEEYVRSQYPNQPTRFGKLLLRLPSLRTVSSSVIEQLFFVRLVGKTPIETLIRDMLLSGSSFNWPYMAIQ

SMILES | inhibition [1] | inhibition [2] | inhibition [3] | inhibition [4] | inhibition [5] | inhibition [6] | inhibition [7] | inhibition [8] | inhibition [9] | inhibition [10] | inhibition [11] | inhibition [12]
COC(=O)C12OCC34C(CC5C(C)=C(O)C(=O)CC5(C)C3C(O)C1O)OC(=O)C(OC(=O)/C=C(\C)C(C)C)C24 (stereo unspecified) | 99% (active) | 97.6% (active) | 98.1% (active) | 97.7% (active) | 96.7% (active) | 110% (active) | 98.9% (active) | 97.9% (active) |  |  |  | 
CC1CC(C)CC(C)C(O)C(C#N)=CC=CCC(C2CCCC2C(=O)O)OC(=O)CC(O)C(C)C1 (stereo unspecified) | 97.5% (active) | 95.6% (active) | 89.6% (active) | 94.4% (active) | 95.8% (active) | 110% (active) | 97.9% (active) | 98.7% (active) | 78.4% (active) | 78.7% (active) |  | 
C[C@]12CCC3C(CCC4=CC(O)CC[C@@]43/C=N/O)C1(O)CCC2C1=CC(=O)OC1 (stereo partly specified) | 95.1% (active) | 79.7% (active) | 49.1% (active) | 77.8% (active) | 94.8% (active) | 108% (active) | 97% (active) | 82.5% (active) | 63.6% (active) | 11.4% |  | 
COc1ccc(CC2NCC(O)C2OC(C)=O)cc1 (stereo unspecified) | 98.6% (active) | 96.7% (active) | 96.2% (active) | 96.6% (active) | 96.6% (active) | 111% (active) | 98.3% (active) | 96.1% (active) | 84.6% (active) | 82.5% (active) |  | 
CCN1/C(=C/C=C/C2=[N+](CC)c3ccccc3C2(C)C)C(C)(C)c2ccccc21 | 97.1% (active) | 87.3% (active) | 51.5% (active) | 87.5% (active) | 86.7% (active) | 110% (active) | 96.1% (active) | 96.7% (active) |  |  |  | 
C=C1C(=O)O[C@@H]2C[C@@H](C)[C@@H]3C=CC(=O)[C@@]3(C)[C@@H](OC(=O)CC(=O)O[C@H]3[C@@H]4C(=C)C(=O)O[C@@H]4C[C@@H](C)[C@@H]4C=CC(=O)[C@]43C)[C@H]12 | 97.5% (active) | 96% (active) | 91.3% (active) | 95.7% (active) | 94.5% (active) | 106% (active) | 97.1% (active) | 94.5% (active) | 96% (active) | 99% (active) |  | 
CC(=NCc1ccc(F)cc1)c1c(O)n(C)c(=O)n(C)c1=O | 11% | 49.6% (active) | 12.8% | 49.7% (active) | 39.6% (active) | 51.4% (active) | 73% (active) | 62.8% (active) |  |  |  | 
Cc1ccc(-c2cc(-c3ccc(C)cc3)[n+](C)o2)cc1 | 62.4% (active) | 47.2% (active) | -3.35% | 47.1% (active) | 27.6% | 78.7% (active) | 65.7% (active) | 67.3% (active) |  |  |  | 
CCC(C)C(NC(=O)CCCNC(=O)CCC(=O)OC1O[C@H]2OC3(C)CC[C@H]4[C@H](C)CCC(C1C)C24OO3)C(=O)O (stereo partly specified) | 52.4% (active) | 77.5% (active) | 45% | 76.4% (active) | 71.9% (active) | 101% (active) | 89.8% (active) | 82.9% (active) |  |  |  | 
C[C@]12CC[C@H](O)C[C@H]1CC[C@@H]1[C@@H]2CC[C@]2(C)[C@@H](C3=CC(=O)OC3)CC[C@]12O | 95.3% (active) | 82.7% (active) | 58.7% (active) | 80.1% (active) | 95.7% (active) | 110% (active) | 97.4% (active) | 87% (active) | 56% (active) | 30.2% |  | 
CC(C)c1oc(=O)cc2c1[C@@H](O)[C@H]1OC(=O)[C@@]3(C)CC[C@@H](O)[C@@]2(C)C13 (stereo partly specified) | 40.9% | 7.55% | -2.23% | 10% | 71.4% (active) | 86.2% (active) | 72.3% (active) | 53.6% (active) |  |  |  | 
CN(C)c1ccc(/C=C/c2cc[n+](C)c3ccccc23)cc1 | 55.9% (active) and 45.3% (active) | 74% (active) and 71.3% (active) | 40.2% and 45.5% | 77.9% (active) and 78.6% (active) | 72.7% (active) and 74.2% (active) | 102% (active) and 107% (active) | 86.9% (active) and 89.7% (active) | 82% (active) and 84% (active) |  |  |  | 
CCOc1ccc(-c2cc(C)[n+](CCN(CC)CC)c(-c3ccc(OCC)cc3)c2)cc1 | 68.1% (active) | 80.8% (active) | 67.7% (active) | 81.7% (active) | 73.6% (active) | 105% (active) | 93.8% (active) | 90% (active) |  |  | 19.5% (active) | 62% (active)
